Here are results for 40 sequences from paper PMC9838217, “Structure of SALL4 zinc finger domain reveals link between AT-rich DNA binding and Okihiro syndrome”.

Positions count from the first letter of the chain named.

For one assay, the target named is T1, SALL4 ZFC4 R900W (HT-SELEX) (Mus musculus, UniProt Q8BX22 870-940, R900W).
T1 sequence: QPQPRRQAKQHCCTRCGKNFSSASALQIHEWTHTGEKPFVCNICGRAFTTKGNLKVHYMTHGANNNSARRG
Kind of assay: HT-SELEX; high values mean tight binding. The conditions noted are these: protein: recombinant; vector His6-GST; dsDNA, one strand shown. In outline: (§1)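 Recombinant mouse SALL4 zinc finger cluster 4 (residues 870–940, 1 µg), purified, was mixed with library DNA (1.5 µg in the first cycle, 200 ng thereafter) in 100 µl of buffer containing 10 mM Tris–HCl pH 7.5, 50 mM NaCl, poly(dI-dC) and DTT, and left for 10 min at room temperature. Complexes were captured on Ni2+ beads, washed, amplified by PCR and reselected for up to 6 cycles in triplicate, after which MiSeq sequencing and a 6-mer scan followed. Binding signal is the read fraction of each canonical k-mer, given as fold change relative to the starting random library.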
For GGTCGA, the binding signal is 0.33 ± 0.0136 fold-change vs cycle 0.

CGACGC: the binding signal was 0.0904 ± 0.00963 fold-change vs cycle 0.

As for TGCGCA, the binding signal stood at 0.136 ± 0.00666 fold-change vs cycle 0.

As to AGCGGC, the binding signal worked out at 0.0644 ± 0.00817 fold-change vs cycle 0.

In the case of GCGGAC, the binding signal amounted to 0.125 ± 0.0161 fold-change vs cycle 0.

Consider AAGGCC, for which the binding signal is 0.32 ± 0.0161 fold-change vs cycle 0.

On to GAGCGA, for which the binding signal amounted to 0.326 ± 0.0151 fold-change vs cycle 0.

For the sequence CCGTCG, the binding signal is 0.147 ± 0.00952 fold-change vs cycle 0.

For the sequence CTCGCC, the binding signal was 0.139 ± 0.00418 fold-change vs cycle 0.

As to GTCGCA, the binding signal amounted to 0.215 ± 0.0161 fold-change vs cycle 0.

Regarding CGTGGC, the binding signal is 0.125 ± 0.0124 fold-change vs cycle 0.

As for AGCCCC, the binding signal amounted to 0.191 ± 0.0184 fold-change vs cycle 0.

Turning to GCGCGA, the binding signal is 0.0544 ± 0.00435 fold-change vs cycle 0.

On to GTGGCA, for which the binding signal came out at 0.276 ± 0.00829 fold-change vs cycle 0.

As for CCGGGA, the binding signal amounted to 0.237 ± 0.0178 fold-change vs cycle 0.

As to CGTTGC, the binding signal came out at 0.331 ± 0.00332 fold-change vs cycle 0.

AAGCGG: the binding signal is 0.29 ± 0.026 fold-change vs cycle 0.

Turning to ACGTGC, the binding signal amounted to 0.314 ± 0.00898 fold-change vs cycle 0.

For GGGACC, the binding signal came out at 0.257 ± 0.0113 fold-change vs cycle 0.

With CCGCCA, the binding signal came out at 0.105 ± 0.00392 fold-change vs cycle 0.

GGGCTA: the binding signal was 0.35 ± 0.0254 fold-change vs cycle 0.

GACGGC: the binding signal came to 0.105 ± 0.00605 fold-change vs cycle 0.

On to ATGGCG, for which the binding signal worked out at 0.236 ± 0.0151 fold-change vs cycle 0.

In the case of CCGGAG, the binding signal came to 0.255 ± 0.0305 fold-change vs cycle 0.

With CCTGCC, the binding signal is 0.172 ± 0.00852 fold-change vs cycle 0.

Regarding ACCGCA, the binding signal was found to be 0.267 ± 0.0189 fold-change vs cycle 0.

As to CCGGAC, the binding signal was 0.195 ± 0.02 fold-change vs cycle 0.

For the sequence CCGGCG, the binding signal came out at 0.0367 ± 0.00313 fold-change vs cycle 0.

ACCGGG: the binding signal is 0.239 ± 0.0269 fold-change vs cycle 0.

With GGGGCA, the binding signal amounted to 0.178 ± 0.00946 fold-change vs cycle 0.

Take CAGCGC: the binding signal came out at 0.0744 ± 0.00642 fold-change vs cycle 0.

GCCCTA: the binding signal turned out to be 0.353 ± 0.0173 fold-change vs cycle 0.

AGGGCC: the binding signal turned out to be 0.158 ± 0.0102 fold-change vs cycle 0.

As for GCCCAC, the binding signal is 0.151 ± 0.00605 fold-change vs cycle 0.

As to ACTATG, the binding signal came to 1.37 ± 0.0399 fold-change vs cycle 0.

In the case of CGAGCC, the binding signal was 0.138 ± 0.0111 fold-change vs cycle 0.

For the sequence AGCAGC, the binding signal turned out to be 0.286 ± 0.013 fold-change vs cycle 0.

Consider AGCGCC, for which the binding signal came to 0.0655 ± 0.00477 fold-change vs cycle 0.

As for GCCACA, the binding signal came out at 0.251 ± 0.0128 fold-change vs cycle 0.

With GGCCCA, the binding signal turned out to be 0.126 ± 0.00969 fold-change vs cycle 0.

A further assay concerns the target T2, SALL4 ZFC4 G921D (HT-SELEX) (Mus musculus, UniProt Q8BX22 870-940, G921D).
T2 sequence: T1 sequence with W31R, G52D
The experiment in a line: HT-SELEX; high values mean tight binding. The conditions noted are these: protein: recombinant; vector His6-GST; dsDNA, one strand shown. The method in brief:
as §1
In the case of GGTCGA, the binding signal was determined as 0.48 ± 0.0759 fold-change vs cycle 0.

On to CGACGC, for which the binding signal stood at 0.193 ± 0.0701 fold-change vs cycle 0.

Consider TGCGCA, for which the binding signal turned out to be 0.263 ± 0.0848 fold-change vs cycle 0.

AGCGGC: the binding signal was determined as 0.177 ± 0.0591 fold-change vs cycle 0.

Turning to GCGGAC, the binding signal stood at 0.239 ± 0.0553 fold-change vs cycle 0.

For AAGGCC, the binding signal was 0.435 ± 0.0818 fold-change vs cycle 0.

For GAGCGA, the binding signal was found to be 0.483 ± 0.0727 fold-change vs cycle 0.

For CCGTCG, the binding signal was 0.245 ± 0.0616 fold-change vs cycle 0.

For CTCGCC, the binding signal came out at 0.273 ± 0.0725 fold-change vs cycle 0.

Consider GTCGCA, for which the binding signal came out at 0.341 ± 0.0831 fold-change vs cycle 0.

In the case of CGTGGC, the binding signal turned out to be 0.24 ± 0.0653 fold-change vs cycle 0.

Regarding AGCCCC, the binding signal came to 0.329 ± 0.0672 fold-change vs cycle 0.

On to GCGCGA, for which the binding signal amounted to 0.152 ± 0.0576 fold-change vs cycle 0.

With GTGGCA, the binding signal was determined as 0.424 ± 0.0569 fold-change vs cycle 0.

For the sequence CCGGGA, the binding signal was 0.341 ± 0.0693 fold-change vs cycle 0.

Take CGTTGC: the binding signal was 0.435 ± 0.0499 fold-change vs cycle 0.

Turning to AAGCGG, the binding signal was determined as 0.396 ± 0.0731 fold-change vs cycle 0.

With ACGTGC, the binding signal was found to be 0.439 ± 0.0607 fold-change vs cycle 0.

For GGGACC, the binding signal was 0.386 ± 0.0917 fold-change vs cycle 0.

As for CCGCCA, the binding signal stood at 0.218 ± 0.0543 fold-change vs cycle 0.

With GGGCTA, the binding signal is 0.487 ± 0.0896 fold-change vs cycle 0.

For GACGGC, the binding signal is 0.211 ± 0.0714 fold-change vs cycle 0.

As for ATGGCG, the binding signal worked out at 0.371 ± 0.0568 fold-change vs cycle 0.

For the sequence CCGGAG, the binding signal amounted to 0.352 ± 0.0596 fold-change vs cycle 0.

Turning to CCTGCC, the binding signal was determined as 0.294 ± 0.0738 fold-change vs cycle 0.

For ACCGCA, the binding signal came out at 0.39 ± 0.0525 fold-change vs cycle 0.

On to CCGGAC, for which the binding signal amounted to 0.305 ± 0.0661 fold-change vs cycle 0.

Take CCGGCG: the binding signal is 0.128 ± 0.0641 fold-change vs cycle 0.

For the sequence ACCGGG, the binding signal came to 0.357 ± 0.0693 fold-change vs cycle 0.

As for GGGGCA, the binding signal came to 0.291 ± 0.0681 fold-change vs cycle 0.

On to CAGCGC, for which the binding signal turned out to be 0.177 ± 0.0788 fold-change vs cycle 0.

With GCCCTA, the binding signal worked out at 0.496 ± 0.0842 fold-change vs cycle 0.

In the case of AGGGCC, the binding signal came to 0.28 ± 0.0679 fold-change vs cycle 0.

On to GCCCAC, for which the binding signal stood at 0.271 ± 0.0717 fold-change vs cycle 0.

Turning to ACTATG, the binding signal amounted to 1.34 ± 0.0843 fold-change vs cycle 0.

CGAGCC: the binding signal turned out to be 0.272 ± 0.0858 fold-change vs cycle 0.

For the sequence AGCAGC, the binding signal was determined as 0.426 ± 0.0467 fold-change vs cycle 0.

With AGCGCC, the binding signal amounted to 0.179 ± 0.0733 fold-change vs cycle 0.

Consider GCCACA, for which the binding signal stood at 0.391 ± 0.0588 fold-change vs cycle 0.

In the case of GGCCCA, the binding signal came to 0.245 ± 0.0696 fold-change vs cycle 0.
